# Data published in PubChem BioAssay (NCATS).
# Values without a mark were called inactive. Records with an inconclusive call do not appear. Active and inactive are the calls of the source. Calls follow the shape of the dose curve; as a rule, active = well fitted curve in the direction sought with a large enough effect; inconclusive = small, poorly fitted or top-dose-only effect, or another doubt; inactive = no such curve, though single readings can be large; an effect the other way counts as inactive or inconclusive.
# Tests used:
# [1] = Primary qHTS for inhibitors of nuclear receptor binding SET domain protein 2 (NSD2) in an isogenic RCH-ACV NSD2 p.E1099K mutant (9B) (AID 1645876); also: nearly all actives have a fitted effect of over 70% in size; also: potency is read from the fitted curve at half-maximal effect
# [2] = Primary qHTS for inhibitors of nuclear receptor binding SET domain protein 2 (NSD2) in an RCH-ACV wild type WT cells (2C) (AID 1645877); also: nearly all actives have a fitted effect of over 70% in size; also: potency is read from the fitted curve at half-maximal effect
# [3] = target: Glutathione peroxidase 1 (Homo sapiens) (UniProt P07203); test: Primary qHTS Assay for Inhibitors of Recombinant Selenoprotein Glutathione Peroxidase 1 (GPX1) (AID 1845191); also: nearly all actives have a fitted effect of over 65% in size
# Method in brief: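 GR-coupled assay: compounds preincubated 30 min at room temperature with GPX1, then reaction started with CHP; final 10 nM GPX1, 1 mM GSH, 0.5 mM CHP, 0.5 mM NADPH, 100 nM GR, 0.01% BSA, pH 7.5 Tris buffer. NADPH fluorescence (340/450 nm) read at 0 and 15 min.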
# [4] = target: Phospholipid hydroperoxide glutathione peroxidase GPX4 (Homo sapiens) (UniProt P36969); test: Primary qHTS Assay for Inhibitors of Recombinant Selenoprotein Glutathione Peroxidase 4 (GPX4) (AID 1845192); also: nearly all actives have a fitted effect of over 65% in size
# Method in brief: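 GR-coupled assay: recombinant GPX4 preincubated 30 min with compound at room temperature; final 200 nM GPX4, 1 mM GSH, 0.5 mM cumene hydroperoxide, 0.5 mM NADPH, 100 nM GR, 0.01% BSA, pH 7.5 Tris. NADPH fluorescence (340/450 nm) read at 0 and 15 min.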
# [5] = target: Luciferin 4-monooxygenase (Photinus pyralis) (UniProt P08659); test: Primary firefly luciferase (FLuc) qHTS assay for identification of artifact compounds. (AID 1845220); details: outcome: dose series up to 54.1 µM unless noted; also: nearly all actives have a fitted effect of over 60% in size
# Method in brief: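 Titrated compounds were incubated 15 min at RT, protected from light, with luciferin and ATP at 10 uM; reaction started with 10 nM FLuc, luminescence imaged at 5 min, and concentration-response fitted by Hill equation.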
# [6] = Primary fluorescence-based thiol-reactive (MSTI) qHTS assay for identification of artifact compounds. (AID 1845221);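 also: thiol-reactive compounds lower the probe fluorescence signal; nearly all actives have a fitted effect of over 65% in size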
# Method in brief: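 Thiol-reactive compounds detected by quenching of 4 uM MSTI fluorescence (525/598 nm) after 1 h room-temperature dark incubation in PBS pH 7.4, 2% DMSO. qHTS titration; percent inhibition Hill-fitted against Acetyl-MSTI/MSTI controls.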
# CRL-7250 = normal cell line; test: Cytotoxic Profiling of Annotated Libraries Using Quantitative High-Throughput Screening (AID 1296008); details: Five cell lines viability, CellTiter-Glo ATP luminescence, 48-72 h; max response: hits give low values; also: nearly all actives have a fitted effect of over 60% in size; also: potency is read from the fitted curve at half-maximal effect; as to max response: % is scaled to controls: 0 for no effect and ±100 for the full control effect
# Method in brief: (§1)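 Cells exposed to compounds for 48 or 72 hr at 37 degrees Celsius. Viability read as ATP-coupled luminescence with CellTiter-Glo after 10 min at room temperature.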
# HEK293 = test: as above; details: Five cell lines viability, CellTiter-Glo ATP luminescence, 48-72 h; max response: hits give low values
# Method in brief: as §1
# HaCat = test: as above; details: Five cell lines viability, CellTiter-Glo ATP luminescence, 48-72 h; max response: hits give low values
# Method in brief: as §1
# KB-3-1 = test: as above; details: Five cell lines viability, CellTiter-Glo ATP luminescence, 48-72 h; max response: hits give low values
# Method in brief: as §1
# CASKI = test: Primary qHTS to identify gynecologic anti-cancer compounds using libraries of approved drugs and bioactive compounds (AID 1345084); details: Gynecologic cancer cell panel viability, ATPlite luminescence, 48 h; series mostly up to 57.5 µM; also: nearly all actives have a fitted effect of over 55% in size; also: potency is read from the fitted curve at half-maximal effect; as to activity change, negative = cytotoxicity: % is scaled to controls: 0 for no effect and ±100 for the full control effect
# Method in brief: (§2)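 Five-point cytotoxicity, 48 h drug exposure at 37 C, 5% CO2, on cells seeded 16 h beforehand. ATP content read by ATPlite luminescence.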
# NIH3T3 = test: Cytotoxic Profiling of Annotated Libraries Using Quantitative High-Throughput Screening (AID 1296008); details: Five cell lines viability, CellTiter-Glo ATP luminescence, 48-72 h; max response: hits give low values; also: nearly all actives have a fitted effect of over 60% in size; also: potency is read from the fitted curve at half-maximal effect; as to max response: % is scaled to controls: 0 for no effect and ±100 for the full control effect
# Method in brief: as §1
# C33A = test: Primary qHTS to identify gynecologic anti-cancer compounds using libraries of approved drugs and bioactive compounds (AID 1345084); details: Gynecologic cancer cell panel viability, ATPlite luminescence, 48 h; series mostly up to 57.5 µM; also: nearly all actives have a fitted effect of over 55% in size; also: potency is read from the fitted curve at half-maximal effect; as to activity change, negative = cytotoxicity: % is scaled to controls: 0 for no effect and ±100 for the full control effect
# Method in brief: as §2
# Es-2 = test: as above; details: Gynecologic cancer cell panel viability, ATPlite luminescence, 48 h; series mostly up to 57.5 µM
# Method in brief: as §2
# Hek293T = test: as above; details: Gynecologic cancer cell panel viability, ATPlite luminescence, 48 h, control line for the selectivity index; series mostly up to 57.5 µM
# Method in brief: as §2
# OV90 = test: as above; details: Gynecologic cancer cell panel viability, ATPlite luminescence, 48 h; series mostly up to 57.5 µM
# Method in brief: as §2
# PA-1 = test: as above; details: Gynecologic cancer cell panel viability, ATPlite luminescence, 48 h; series mostly up to 57.5 µM
# Method in brief: as §2
# Tov-21-G = test: as above; details: Gynecologic cancer cell panel viability, ATPlite luminescence, 48 h; series mostly up to 57.5 µM
# Method in brief: as §2
# Tov112D = test: as above; details: Gynecologic cancer cell panel viability, ATPlite luminescence, 48 h; series mostly up to 57.5 µM
# Method in brief: as §2
# [7] = system: Nanoluciferase (engineered Oplophorus gracilirostris luciferase); test: Primary Nanoluciferase (NLuc) qHTS assay for identification of artifact compounds. (AID 1845222);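 also: NLuc secreted into diluted conditioned medium of S16 cells; 0% = DMSO and -100% = no enzyme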
# Method in brief: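 qHTS format, against NLuc in S16 cell-conditioned medium. Nano-Glo substrate 1:100 was added after 15 min at room temperature. Luminescence was taken after a further 5 min.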
# Phospholipid hydroperoxide glutathione peroxidase GPX4 (Homo sapiens), sequence (P36969 whole entry, looked up): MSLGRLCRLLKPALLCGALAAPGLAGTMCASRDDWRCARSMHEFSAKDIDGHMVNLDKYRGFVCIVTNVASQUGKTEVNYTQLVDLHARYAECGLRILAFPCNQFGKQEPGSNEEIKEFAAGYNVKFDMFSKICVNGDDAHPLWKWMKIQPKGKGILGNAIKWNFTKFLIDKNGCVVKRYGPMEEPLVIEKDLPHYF
# Glutathione peroxidase 1 (Homo sapiens), sequence (P07203 whole entry, looked up): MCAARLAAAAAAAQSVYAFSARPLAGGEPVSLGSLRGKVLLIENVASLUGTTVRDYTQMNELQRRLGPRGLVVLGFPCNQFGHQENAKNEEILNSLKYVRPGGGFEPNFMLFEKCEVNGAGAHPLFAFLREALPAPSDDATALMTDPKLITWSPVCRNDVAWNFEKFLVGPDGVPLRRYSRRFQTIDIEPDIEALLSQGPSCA
smiles,measurement,setting,value
COc1cc2c(c(OC)c1OC)-c1ccc(SC)c(=O)cc1[C@@H](NC(C)=O)CC2,Potency,[1],4.6 nM (active)
same,Potency,[2],5.8 nM (active)
same,Potency,[3],inactive
same,Potency,[4],inactive
same,outcome,[5],inactive
same,Potency,[6],inactive
same,Potency,CRL-7250,9.2 nM (active)
same,Potency,HEK293,8.2 nM (active)
same,max response,HaCat,4.59%
same,Potency,KB-3-1,5.8 nM (active)
same,Potency,CASKI,inactive
Nc1ncnc2c1ncn2[C@@H]1O[C@@H]2COP(O)(=S)O[C@H]2[C@H]1O (stereo partly drawn),outcome,[1],inactive [at 9.23 µM]
same,outcome,[2],inactive [at 9.23 µM]
same,outcome,[3],inactive [at 9.52 µM]
same,outcome,[4],inactive [at 9.73 µM]
same,outcome,[5],inactive [at 11.6 µM]
same,"activity change, negative = thiol reactive",[6],-11.9% [at 11.5 µM]
same,max response,CRL-7250,1.79%
same,outcome,HEK293,inactive
same,max response,KB-3-1,-0.196%
same,max response,NIH3T3,4.38%
same,"activity change, negative = cytotoxicity",C33A,2.33% [at 11.6 µM]
same,"activity change, negative = cytotoxicity",CASKI,-3.97% [at 11.6 µM]
same,"activity change, negative = cytotoxicity",Es-2,5.19% [at 11.6 µM]
same,"activity change, negative = cytotoxicity",Hek293T,0.669% [at 11.6 µM]
same,"activity change, negative = cytotoxicity",OV90,0.349% [at 11.6 µM]
same,"activity change, negative = cytotoxicity",PA-1,15.5% [at 11.6 µM]
same,"activity change, negative = cytotoxicity",Tov-21-G,2.4% [at 11.6 µM]
same,"activity change, negative = cytotoxicity",Tov112D,7.56% [at 11.6 µM]
CCCCN1[C@@H]2CC[C@H]1CC(OC(c1ccc(F)cc1)c1ccc(F)cc1)C2 (stereo partly drawn),Potency,[1],12900 nM (active)
same,Potency,[2],9160 nM (active)
same,Potency,[3],inactive
same,Potency,[4],inactive
same,outcome,[5],inactive
same,Potency,[6],inactive
same,Potency,[7],inactive
same,max response,CRL-7250,-21.5%
same,Potency,HEK293,23100 nM (active)
same,max response,HaCat,-29%
same,Potency,C33A,22400 nM (active)
same,Potency,OV90,12600 nM (active)
same,Potency,PA-1,14100 nM (active)
same,Potency,Tov-21-G,inactive
CN[C@@H]1C[C@H]2O[C@@](C)([C@@H]1OC)n1c3ccccc3c3c4c(c5c6ccccc6n2c5c31)C(=O)NC4,Potency,[1],37.2 nM (active)
same,Potency,[2],59 nM (active)
same,Potency,[3],inactive
same,Potency,[6],inactive
same,Potency,[7],inactive
same,Potency,CRL-7250,3.7 nM (active)
same,Potency,HEK293,231 nM (active)
same,Potency,HaCat,184 nM (active)
same,Potency,KB-3-1,130 nM (active)
same,Potency,C33A,1260 nM (active)
same,Potency,CASKI,251 nM (active)
same,Potency,Es-2,631 nM (active)
same,Potency,Hek293T,4470 nM (active)
same,Potency,OV90,316 nM (active)
same,Potency,PA-1,251 nM (active)
same,Potency,Tov112D,891 nM (active)
C=C(C)[C@@H]1[C@H]2OC(=O)[C@H]1[C@]1(O)C[C@H]3O[C@]34C(=O)O[C@H]2[C@]14C,Potency,[1],inactive
same,Potency,[2],inactive
same,Potency,[3],inactive
same,Potency,[4],inactive
same,Potency,[6],inactive
same,Potency,[7],inactive
same,outcome,CRL-7250,inactive
same,outcome,HEK293,inactive
same,outcome,KB-3-1,inactive
same,outcome,NIH3T3,inactive
same,Potency,C33A,inactive
same,Potency,CASKI,inactive
same,Potency,Es-2,inactive
same,Potency,Hek293T,inactive
same,Potency,OV90,inactive
same,Potency,PA-1,inactive
same,Potency,Tov-21-G,inactive
same,Potency,Tov112D,inactive
C[C@@H]1CN(Cc2ccc(F)cc2)CCN1C(=O)COc1ccc(Cl)cc1NC(N)=O,Potency,[3],inactive
same,outcome,[5],inactive
same,Potency,[6],inactive
same,Potency,[7],inactive
same,Potency,CRL-7250,731 nM (active)
same,Potency,HEK293,1300 nM (active)
same,max response,HaCat,-27%
same,Potency,C33A,2510 nM (active)
same,Potency,OV90,8910 nM (active)
same,Potency,Tov-21-G,inactive
C[C@@]1(CO)[C@H](O)CC[C@@]2(C)[C@H]1CC[C@H]1C[C@@H]3C[C@@]12CC[C@]3(O)CO,Potency,[1],3190 nM (active)
same,Potency,[2],2840 nM (active)
same,Potency,[3],inactive
same,Potency,[4],inactive
same,outcome,[5],inactive
same,Potency,[6],inactive
same,Potency,[7],inactive
same,max response,CRL-7250,-2.86%
same,Potency,HEK293,2550 nM (active)
same,Potency,HaCat,9040 nM (active)
same,Potency,NIH3T3,6400 nM (active)
same,Potency,C33A,inactive
same,Potency,CASKI,inactive
same,Potency,Hek293T,inactive
same,Potency,Tov-21-G,inactive
C=C(CO)C(=O)O[C@H]1CC(=C)[C@@H]2C[C@H](O)C(=C)[C@@H]2[C@H]2OC(=O)C(=C)[C@@H]21,Potency,[1],4500 nM (active)
same,Potency,[2],2010 nM (active)
same,Potency,[3],inactive
same,Potency,[4],inactive
same,Potency,[6],inactive
same,max response,CRL-7250,-4.04%
same,Potency,HEK293,5700 nM (active)
same,max response,HaCat,4.94%
same,outcome,KB-3-1,inactive
same,Potency,C33A,inactive
same,Potency,CASKI,inactive
same,Potency,Hek293T,inactive
same,Potency,OV90,inactive
same,Potency,PA-1,inactive
same,Potency,Tov-21-G,inactive
same,Potency,Tov112D,inactive
C[C@@H]1C[C@@H](O)[C@]2(O)O[C@@H]3C[C@@]4(C=O)C(CC[C@@H]5C4CC[C@]4(C)[C@@H](C6=CC(=O)OC6)CC[C@]54O)C[C@H]3O[C@@H]2O1 (stereo partly drawn),Potency,[1],56.3 nM (active)
same,Potency,[2],79.6 nM (active)
same,Potency,[3],inactive
same,Potency,[4],inactive
same,outcome,[5],inactive [at 25.7 µM]
same,Potency,[7],inactive
same,Potency,CRL-7250,35.5 nM (active)
same,Potency,HEK293,44.7 nM (active)
same,Potency,HaCat,252 nM (active)
same,Potency,KB-3-1,100 nM (active)
same,Potency,C33A,inactive
C[C@]12CC[C@H](O)C[C@H]1CC[C@@H]1[C@@H]2[C@H](O)C(=O)[C@]2(C)[C@@H](c3ccc(=O)oc3)CC[C@]12O,Potency,[1],20.5 nM (active)
same,Potency,[2],51.5 nM (active)
same,Potency,[3],inactive
same,Potency,[4],inactive
same,outcome,[5],inactive
same,Potency,[6],inactive
same,Potency,[7],inactive
same,Potency,CRL-7250,41.1 nM (active)
same,Potency,HEK293,32.6 nM (active)
same,Potency,HaCat,130 nM (active)
same,Potency,KB-3-1,46.1 nM (active)
same,max response,NIH3T3,-1.67%
same,Potency,CASKI,398 nM (active)
same,Potency,Es-2,89.1 nM (active)
same,Potency,OV90,282 nM (active)
same,Potency,PA-1,79.4 nM (active)
CC1=C[C@H]2O[C@@H]3[C@H](O)[C@@H](O)[C@](C)([C@@]2(CO)C[C@@H]1O)[C@]31CO1,Potency,[1],728 nM (active)
same,Potency,[2],515 nM (active)
same,Potency,[3],inactive
same,Potency,[4],inactive
same,outcome,[5],inactive
same,Potency,[6],inactive
same,Potency,[7],inactive
same,Potency,CRL-7250,5800 nM (active)
same,Potency,HEK293,1300 nM (active)
same,Potency,HaCat,7310 nM (active)
same,Potency,KB-3-1,1460 nM (active)
same,Potency,C33A,10000 nM (active)
same,Potency,CASKI,11200 nM (active)
same,Potency,Es-2,10000 nM (active)
same,Potency,Hek293T,2820 nM (active)
same,Potency,OV90,8910 nM (active)
same,Potency,PA-1,3980 nM (active)
same,Potency,Tov-21-G,10000 nM (active)
